Potency and activity change, negative = inhibition data for 38 compounds are collected here from PubChem BioAssay (NCATS).

Where “and” joins values, the source holds several entries; their conditions need not be identical. Equal entries are not always repeated. Results filed as inconclusive are left out. A call without a number means that no potency is given here. Calls of active or inactive are those of the source. The call rests on the fitted dose curve.
Potency means the concentration at half of the fitted maximal effect.

This test can be described thus: Primary qHTS to identify inhibitors of SARS-CoV-2 cell entry (AID 1645846). Further: nearly all actives have a fitted effect of over 45% in size. To be noted: SARS-CoV-2 pseudovirus cell entry assay, luminescence; activity change, negative = inhibition: at 57.1 µM (top of the series) unless noted; series mostly up to 57.1 µM. The text has this:
Assay Provider: Wei Zheng, Ph.D.
National Center for Advancing Translational Sciences, National Institute of Health, Rockville, MD.
SARS-CoV-2 spike protein, within the viral envelope, mediates viral attachment and infection of host cells. The SARS-CoV-2 spike protein specifically binds to the host receptor ACE2 (Angiotensin-converting enzyme 2). This interaction promotes endocytosis of the viral particle, additional events lead to viral-host cell membrane fusion and release of the viral contents, allowing viral replication.
While SARS-CoV-2 requires BSL-3 facilities for live virus work, pseudotyped partices (PP) that incorporate SARS-CoV-2 spike proteins without replication elements could facilitate studies on viral entry mechanisms in a BSL-2 setting. This PP cell entry assay could also enable screening of small molecule compound libraries in BSL-2 setting to identify inhibitors of SARS-CoV-2 cell entry.
PROTOCOL TABLE (format as described by Inglese J, Shamu CE and Guy RK. 2007)
SEQUENCE No. (e.g., 1, 2, 3, etc.); […] (e.g., Cells, Incubation, Reagent, etc.); VALUE and DESCRIPTION.
1. Cells. Seed 1500 HEK293-ACE2 cells (Expi293F with stable expression of human ACE2) in 2 uL/well media (DMEM, 10% FBS, 1x L-glutamine, 1x Pen/Strep, 1 ug/ml puromycin) in white 1536-well assay plates (Greiner #782073).
2. Incubation. Incubate at 37C with 5% CO2 overnight (~16 h).
3. Compounds. Dispense 23 nL/well compounds in DMSO via pin transfer.
4. Incubation. Incubate for 1 hr at 37C 5% CO2.
5. Reagent. Dispense 2 uL/well of SARS-CoV-2-S pseudotyped particles. [a] PPs are produced with murine leukemia virus pseudotyping. [b] SARS-CoV-2-S is Wuhan-Hu-1 sequence (BEI #NR-52420) with C-terminal 19 amino acid truncation.
6. Centrifuge. […]
7. Incubation. Incubate at for 48 hr at 37C 5% CO2
8. Centrifuge. Remove supernatant with gentle centrifugation using a Blue Washer (BlueCat Bio).
9. Reagent. Dispense 4 uL/well of Bright-Glo Luciferase detection reagent (Promega #E2620).
10. Incubation. Incubate for 5 min at room temperature.
11. Detection. Read luminescence signal (Viewlux plate reader, PerkinElmer). Data was normalized with wells containing SARS-CoV-2-S PP as 100%, and wells containing bald PP (no fusion protein) as 0%.
In general terms: In qHTS, concentration-response curves come from the screen itself.
Consider `CC(=O)CCC(=O)O`, for which the Potency entry is “inactive”.
Same read-out and setting: as for `CC(C)(Oc1ccc(CCNC(=O)c2ccc(Cl)cc2)cc1)C(=O)O`, the entry is “inactive”; as for `c1ccc(CC2=NCCN2)cc1`, “inactive”.
As to `NC(=O)CC[C@@H](N)C(=O)O`, the activity change, negative = inhibition is -8.52%.
Same read-out and setting: the figure for `OC(CCCN1CCCCC1)(c1ccccc1)c1ccccc1` is -24.7%; for `CN(C)CC[C@@H](c1ccc(Cl)cc1)c1ccccn1` it is 0.546%.
Still for that read-out and setting: the figure for `CCC1NC(=O)c2cc(S(N)(=O)=O)c(Cl)cc2N1` (stereo not given) is -25.9%.
In the case of `Cc1nc(C2CCCCC2)c(-c2ccc(S(N)(=O)=O)c(F)c2)o1`, the Potency entry was “inactive”.
In the case of `C[C@@H]1C[C@H]2[C@@H]3CCC4=CC(=O)C=C[C@]4(C)[C@@]3(Cl)[C@@H](O)C[C@]2(C)[C@@]1(OC(=O)c1ccco1)C(=O)CCl`, the activity change, negative = inhibition is -22.6%.
Same read-out and setting: as for `CCCCCOc1ccc(C2SC(=O)NC2=O)cc1OCC` (stereo not given), the figure is -11.6%.
On to `COc1ccc2c(c1)C(=O)N(CCc1ccc(S(=O)(=O)NC(=O)NC3CCCCC3)cc1)C(=O)C2(C)C`, for which the Potency entry was “inactive”.
Consider `C[C@@H](O)[C@H](N)C(=O)O`, for which the activity change, negative = inhibition is 0.235% [at 27.1 µM].
For the compound `C=CCN1CC[C@]23CCCC[C@H]2[C@H]1Cc1ccc(O)cc13`, the activity change, negative = inhibition was -14.7%.
In the case of `O=C(O)c1cn(-c2ccc(F)cc2)c2cc(N3CCNCC3)c(F)cc2c1=O`, the Potency result is “inactive”.
As for `O=S1(=O)OC(c2ccc(O)cc2)(c2ccc(O)cc2)c2ccccc21`, the activity change, negative = inhibition worked out at 4.87%.
For `C[C@]12CC[C@@H]3c4ccc(O)cc4CC[C@H]3[C@@H]1CCC2=O`, the Potency entry is “inactive”.
On to `N[C@@H](Cc1c[nH]c2ccc(O)cc12)C(=O)O`, for which the Potency entry is “inactive”.
On to `CCOC(=O)OC(C)OC(=O)[C@@H]1N2C(=O)[C@@H](NC(=O)[C@H](N)c3ccccc3)[C@H]2SC1(C)C` (stereo not given in full), for which the activity change, negative = inhibition was -12.7%.
For the compound `CC(=O)Oc1c(C)c(C)c2c(c1C)CC[C@@](C)(CCC[C@H](C)CCC[C@H](C)CCCC(C)C)O2`, the Potency result is “inactive”.
For `CCOC(=O)[C@H](CCc1ccccc1)N[C@H]1CS[C@H](c2cccs2)CN(CC(=O)O)C1=O`, the activity change, negative = inhibition was -4.69% and the Potency entry is “inactive”.
Consider `CC(CC(C(N)=O)(c1ccccc1)c1ccccc1)N(C)C` (stereo not given), for which the activity change, negative = inhibition was -7.18%.
Take `O=S(=O)(c1cccc2cnccc12)N1CCCNCC1`: the activity change, negative = inhibition was -0.418% and the Potency entry is “inactive”.
For the compound `CN1[C@@H]2CC[C@H]1CC(OC(=O)c1c[nH]c3ccccc13)C2` (stereo not given in full), the Potency entry is “inactive”.
Same read-out and setting: as for `CC(=O)OCC(=O)Nc1cc(C#N)cc(NC(=O)COC(C)=O)c1Cl`, the entry is “inactive”.
Take `CC1(C)O[C@@H]2C[C@H]3[C@@H]4C[C@H](F)C5=CC(=O)CC[C@]5(C)[C@H]4[C@@H](O)C[C@]3(C)[C@]2(C(=O)CO)O1`: the Potency result was “inactive”.
As for `CCCCOc1ccc(CC(=O)NO)cc1`, the activity change, negative = inhibition was -20.4% and -25.7%.
Same read-out and setting: as for `O=C(CCCN1CCN(c2ccccn2)CC1)c1ccc(F)cc1`, the figure is -24.8%; as for `CC(O)Cn1cnc2c1c(=O)n(C)c(=O)n2C` (stereo not given), 0.504%.
Consider `NS(=O)(=O)c1cc2c(cc1Cl)NC(C1CC3C=CC1C3)NS2(=O)=O` (stereo not given), for which the Potency entry is “inactive”.
For `C[N+]1(C)[C@@H]2CC[C@H]1CC(OC(=O)C(CO)c1ccccc1)C2` (stereo not given in full), the Potency entry was “inactive”.
Still for that read-out and setting: as for `NS(=O)(=O)c1cc2c(cc1Cl)CN(C1CCCCC1)C2=O`, the entry is “inactive”.
`CCC(=O)O[C@]1(C(=O)COC)[C@@H](C)C[C@H]2[C@@H]3CCC4=CC(=O)C=C[C@]4(C)C3(F)[C@@H](O)C[C@@]21C` (stereo not given in full): the Potency entry is “inactive”.
Same read-out and setting: the figure for `O=C(NOCC1CC1)c1ccc(F)c(F)c1Nc1ccc(I)cc1Cl` is 31.6 µM (active); for `CCOC(=O)n1ccn(C)c1=S` it is “inactive”; for `CN(C)[C@@H](CCOc1cccc2ccccc12)c1ccccc1` it is 10 µM (active).
As to `CC(=O)N[C@H]1[C@H]([C@H](O)[C@H](O)CO)OC(C(=O)O)=C[C@@H]1N=C(N)N`, the activity change, negative = inhibition was -0.176%.
Same read-out and setting: as for `Cc1c(-c2ccccc2)oc2c(C(=O)OCCN3CCCCC3)cccc2c1=O`, the figure is -5.61%.
With `CC(=O)OCC(=O)NCCCOc1cccc(CN2CCCCC2)c1`, the Potency entry was “inactive”.
